Test results from PubChem BioAssay (NCATS).
Where “and” joins values, the source holds several entries; their conditions need not be identical. Equal entries are not always repeated. Inconclusive results are not listed. Calls of active or inactive are those of the source. Unless noted, calls follow the shape of the dose curve; as a rule, active = well fitted curve in the direction sought with a large enough effect; inconclusive = small, poorly fitted or top-dose-only effect, or another doubt; inactive = no such curve, though single readings can be large; an effect the other way counts as inactive or inconclusive.

Legend:
[1] = molecular target: Arylsulfatase A (Homo sapiens) (UniProt P15289); assay: qHTS screen for enhancers of Arylsulfatase A (ASA1): LOPAC Validation Assay (AID 720538); settings: ASA enzyme activity, LOPAC qHTS enhancer assay; series mostly up to 57.5 µM
Chain of Arylsulfatase A (Homo sapiens) (P15289 whole entry, looked up): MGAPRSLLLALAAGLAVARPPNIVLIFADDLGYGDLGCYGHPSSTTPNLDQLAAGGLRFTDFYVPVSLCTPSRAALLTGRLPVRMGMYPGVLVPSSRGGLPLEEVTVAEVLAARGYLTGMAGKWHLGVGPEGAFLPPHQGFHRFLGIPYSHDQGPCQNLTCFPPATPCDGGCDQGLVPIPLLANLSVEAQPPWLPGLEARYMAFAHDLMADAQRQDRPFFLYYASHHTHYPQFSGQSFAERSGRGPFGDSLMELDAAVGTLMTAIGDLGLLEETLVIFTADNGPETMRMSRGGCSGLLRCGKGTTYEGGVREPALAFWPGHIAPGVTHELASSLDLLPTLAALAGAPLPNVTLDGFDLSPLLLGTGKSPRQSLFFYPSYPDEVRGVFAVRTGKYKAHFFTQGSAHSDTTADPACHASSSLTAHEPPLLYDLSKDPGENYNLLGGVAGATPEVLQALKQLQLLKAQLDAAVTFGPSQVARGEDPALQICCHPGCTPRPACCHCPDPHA
Method in brief: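 SV40-transformed skin fibroblasts from an MLD patient (ASA-I179S) were treated with compounds for 48h at 37 degree C, then lysed with 0.5mM pNCS final substrate for 14h at room temperature; NaOH stop, fluorescence read (Ex=525 nm; Em=598 nm).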

[2] = qHTS for compounds that reverse cellular toxicity of Amyloid beta (A-beta) peptide in yeast: LOPAC Validation Assay (AID 720559); settings: yeast expressing A-beta; series mostly up to 46.1 µM;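 also: plate controls were DMSO for no effect and equimolar ferric chloride plus clioquinol rescue for full effect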
Method in brief: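 Yeast cells expressing toxic A-beta were combined with pinned compounds in growth medium and incubated 48 hr at 30 C. Growth was read as absorbance at 600 nm and normalized to DMSO and to an equimolar FeCl3/clioquinol positive control.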

[3] = qHTS for Activators of Parkin Expression: LOPAC Validation Assay (NLuc Reporter) (AID 720572;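 also: 0% = DMSO and 100% = positive control compound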); settings: Parkin promoter NanoLuc reporter cells, luminescence, percent of positive control, DMSO as zero; series mostly up to 46.1 µM
Method in brief: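 Cells harboring the Parkin-promoter coincidence reporter were treated for 24 h at seven concentrations. NLuc output was measured sequentially after the FLuc channel and scaled between DMSO and positive control values.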

[4] = qHTS for Activators of Parkin Expression: LOPAC Validation Assay (FLuc Reporter) (AID 720573;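 also: 0% = DMSO and 100% = positive control compounds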); settings: Cell line, PRKN promoter firefly luciferase reporter, vehicle wells = 0, positive control = 100%; series mostly up to 46.1 µM
Method in brief: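 Neuronal cell line stably carrying FLuc/NLuc coincidence reporter under Parkin promoter; cells plated 24 h, then compounds added in 7-point dose response for 24 h at 37 C. FLuc luminescence read; normalized to DMSO and positive control (100%).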

[5] = molecular target: T1, Hexokinase-4 (Homo sapiens) + Glucokinase regulatory protein (Homo sapiens) (UniProt P35557+Q14397); assay: qHTS assay for inhibitors of recombinant human GCK-GKRP interaction: Diaphorase-coupled assay (AID 743205); settings: G6PDH/diaphorase resorufin fluorescence; series mostly up to 57.5 µM
T1 sequence (P35557 whole entry, looked up): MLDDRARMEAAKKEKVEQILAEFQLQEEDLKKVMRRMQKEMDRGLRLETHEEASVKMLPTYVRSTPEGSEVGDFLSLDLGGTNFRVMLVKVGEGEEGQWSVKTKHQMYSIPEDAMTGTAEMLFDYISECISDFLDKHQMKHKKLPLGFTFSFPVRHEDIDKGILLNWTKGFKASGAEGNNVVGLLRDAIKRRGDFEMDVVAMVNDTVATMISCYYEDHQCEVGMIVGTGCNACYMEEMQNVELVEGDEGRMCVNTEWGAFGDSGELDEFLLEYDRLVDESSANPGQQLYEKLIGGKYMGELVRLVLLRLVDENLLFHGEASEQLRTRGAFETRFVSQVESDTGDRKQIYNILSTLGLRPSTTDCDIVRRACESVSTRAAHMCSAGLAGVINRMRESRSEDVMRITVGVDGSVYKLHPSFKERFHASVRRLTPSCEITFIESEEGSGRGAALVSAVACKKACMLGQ
T1 sequence (Q14397 whole entry, looked up): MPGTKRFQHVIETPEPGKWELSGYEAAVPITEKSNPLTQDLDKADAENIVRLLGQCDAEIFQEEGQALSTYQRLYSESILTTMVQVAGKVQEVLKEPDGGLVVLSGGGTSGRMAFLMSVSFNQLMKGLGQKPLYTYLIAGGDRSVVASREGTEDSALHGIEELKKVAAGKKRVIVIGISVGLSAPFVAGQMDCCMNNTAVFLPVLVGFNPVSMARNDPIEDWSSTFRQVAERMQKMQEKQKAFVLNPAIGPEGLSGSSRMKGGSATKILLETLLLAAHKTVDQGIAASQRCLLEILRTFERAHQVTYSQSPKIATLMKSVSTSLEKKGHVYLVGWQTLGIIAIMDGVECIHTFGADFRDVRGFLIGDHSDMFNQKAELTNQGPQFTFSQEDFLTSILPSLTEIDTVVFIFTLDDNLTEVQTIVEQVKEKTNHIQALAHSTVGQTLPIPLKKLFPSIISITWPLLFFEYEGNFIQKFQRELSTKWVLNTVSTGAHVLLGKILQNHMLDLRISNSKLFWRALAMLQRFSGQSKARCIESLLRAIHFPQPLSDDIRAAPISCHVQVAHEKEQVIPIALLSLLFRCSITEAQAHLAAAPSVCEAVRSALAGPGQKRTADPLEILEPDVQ
Method in brief: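 GST-GCK (10 nM) with FLAG-GKRP (10 nM), 5 mM glucose and 0.4 mM ATP in pH 7.6 Hepes; compounds preincubated 20 min with substrate. G6PDH/diaphorase coupling converts resazurin to resorufin, read kinetically (ex 525/em 590 nm) for 30 min.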

[6] = molecular target: T1, Hexokinase-4 (Homo sapiens) + Glucokinase regulatory protein (Homo sapiens); assay: qHTS assay for inhibitors of recombinant human GCK-GKRP interaction: ADP-Glo assay (AID 743206); settings: ADP-Glo luminescence, 60 min, 0% = vehicle-only wells with enzyme present; series mostly up to 76.9 µM;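 also: plate controls were DMSO plus enzyme for no effect and no enzyme for full effect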
Method in brief: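 Pin-transferred compounds meet a 15 nM GST-GCK/15 nM FLAG-GKRP/2 uM S6P mix (dispense concentrations). ATP is then added to 0.4 mM final with 5 mM glucose, and the reaction runs 60 min at room temperature. ADP is quantified luminescently.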

[7] = molecular target: T1, Hexokinase-4 (Homo sapiens) + Glucokinase regulatory protein (Homo sapiens); assay: qHTS assay for inhibitors of recombinant human GCK-GKRP interaction: HTRF assay (AID 743207); settings: recombinant GCK-GKRP HTRF binding, 60 min, with sorbitol-6-phosphate; series mostly up to 57.5 µM;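 also: 0% = DMSO with GCK present and -100% = DMSO wells lacking GCK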
Method in brief: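 GST-GCK and FLAG-GKRP (5 nM each) were combined with 2 uM S6P in pH 7.1 Hepes/MgCl2/KCl/DTT buffer, then compound and anti-FLAG XL665/anti-GST K antibodies were added. After 60 min at room temperature, HTRF 665/615 nm emission was read.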

[8] = qHTS Assay for Identifying Gametocytocidal Compounds (AID 743244);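 also: % is scaled to controls: 0 for no effect and ±100 for the full control effect; actives lower the fluorescent signal which means gametocytes are killed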; settings: P. falciparum 3D7 stage III-V gametocytes, alamarBlue, 72 h; max response: hits give low values
Method in brief: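 Using 20,000 stage III–V 3D7 gametocytes per well, compounds were incubated 72 h under 37 °C/5% CO2. Viability was then assessed by 24 h alamarBlue reduction, measured fluorometrically at 525/598 nm.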

[9] = qHTS assay for measurement of the activity of small molecule inhibitors on Zika virus induced Caspase-3 activity in human iPSC derived neural progenitor cells (hNPCs) (AID 1224857); settings: hNPCs ZIKV-induced caspase-3/7, Caspase-Glo luminescence, 6 h; series mostly up to 45.7 µM; also: % of control where 0% means no effect; nearly all actives have a fitted effect of over 65% in size
Method in brief: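 After overnight (16–20 h) culture at 350 cells/well, hNPCs get compound, then ZIKV 2 FFU/cell one hour later. Six hours on, Caspase-Glo 3/7 is added and luminescence measured.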

[10] = qHTS assay for small molecule agonists of the antioxidant response element (ARE) signaling pathway measured by Nrf2-dependant transcriptional activity (AID 720636; active = well fitted curve in the direction sought with a large enough effect in the repeat runs; an effect the other way counts as inactive or inconclusive; also: % of control where 0% means no effect); settings: ARE-luc HepG2, Nrf2 luciferase reporter, 16 h; series mostly up to 92.4 µM
Method in brief: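 Nrf2-dependent transcription read as ONE-Glo luciferase signal from ARE-luc HepG2 reporter cells after 16 hr compound treatment at 37 C, 5% CO2, in assay medium with 1% dialyzed FBS.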

[11] = qHTS assay for small molecule antagonists of the retinoid-related orphan receptor gamma (ROR-gamma) signaling pathway - cell viability counter screen (AID 720652; active = well fitted curve in the direction sought with a large enough effect in the repeat runs; an effect the other way counts as inactive or inconclusive;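 also: CHO reporter cells with doxycycline-induced ROR-gamma expression; compound exposure lasted 16 hr before ATP read; % is scaled to controls: 0 for no effect and ±100 for the full control effect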); settings: RORgamma reporter cell line viability counter screen; series mostly up to 92.2 µM
Method in brief: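 Steps: seed CHO cells bearing TET-inducible ROR and ROR response element-luciferase; rest 5 hr at 37 C; add compound, then doxycycline; incubate 16 hr; add CellTiter-Glo and read luminescence as ATP-based viability.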

[12] = qHTS assay for small molecule agonists of the antioxidant response element (ARE) signaling pathway measured by Nrf2-dependant transcriptional activity - cell viability counter screen (AID 720653; active = well fitted curve in the direction sought with a large enough effect in the repeat runs; an effect the other way counts as inactive or inconclusive; also: % is scaled to controls: 0 for no effect and ±100 for the full control effect); settings: ARE-bla HepG2 viability, CellTiter-Glo ATP luminescence, 16 h; hits give low values
Method in brief: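 ARE-bla HepG2 cells (2,000/well) rested 5 hrs at 37C/5% CO2, then exposed to compounds in DMSO for 16 hrs. Viability was read in the same wells as intracellular ATP by luminescence, 30 min at room temperature after reagent addition.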

[13] = qHTS assay for cell viability of HEK293 cells (AID 743288); settings: ATP luminescence (CellTiter-Glo), 18 h, hits give low values; also: % is scaled to controls: 0 for no effect and ±100 for the full control effect; nearly all actives have a fitted effect of over 50% in size
Method in brief: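 After 18 h compound exposure at 37 C, parental HEK293 cells (2,000/well) are lysed with CellTiter-Glo and luminescence is read following 30 min at room temperature.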

NC(N)=NCc1cccc(I)c1
inactive: outcome [1] | outcome [2] | outcome [3] | outcome [4] | outcome [5] | outcome [6] | outcome [7] | max response [8] 10% and 7.9% | Potency [9]

O=C1[C@H](CC[C@H](O)c2ccc(F)cc2)[C@@H](c2ccc(O)cc2)N1c1ccc(F)cc1
inactive: Potency [9]

CCN1CCN(C(=O)N[C@@H](C(=O)N[C@@H]2C(=O)N3C(C(=O)O)=C(CSc4nnnn4C)CS[C@H]23)c2ccc(O)cc2)C(=O)C1=O
inactive: Potency [9]

CCCN(CCC)S(=O)(=O)c1ccc(C(=O)O)cc1
inactive: outcome [10] | outcome [11] | max response [12] 9.27% and -1.08% | max response [8] 12.9% | max response [13] 7.44% and -5.93% | Potency [9]

COc1ccc(-c2cc(C(F)F)nn2-c2ccc(S(N)(=O)=O)cc2)cc1F
inactive: Potency [9]

CC1=C(C(=O)O)N2C(=O)[C@@H](NC(=O)[C@H](N)c3ccccc3)[C@H]2SC1
inactive: Potency [9]

CC(C)Nc1cccnc1N1CCN(C(=O)c2cc3cc(NS(C)(=O)=O)ccc3[nH]2)CC1
inactive: Potency [9]

NCCNC(=O)c1ccc(Cl)cn1
inactive: Potency [9]

CCCCCCCCCCC[C@@H](C[C@@H]1OC(=O)[C@H]1CCCCCC)OC(=O)[C@H](CC(C)C)NC=O
inactive: Potency [9]

CCC1Nc2cc(Cl)c(S(N)(=O)=O)cc2S(=O)(=O)N1 (stereo not given)
inactive: Potency [9]

CCCN(CCc1cccs1)[C@H]1CCc2c(O)cccc2C1
inactive: Potency [9]

COc1cc([C@H]2Oc3cc([C@H]4Oc5cc(O)cc(O)c5C(=O)[C@@H]4O)ccc3O[C@@H]2CO)ccc1O
inactive: outcome [10] | outcome [11] | max response [12] -21.7% | max response [8] -1.37% | max response [13] 5.85% | Potency [9]

Clc1cccc(C(c2ccc3nc[nH]c3c2)n2ccnc2)c1 (stereo not given)
inactive: Potency [9]

CN=C(N)NCCC[C@H](N)C(=O)O
inactive: outcome [1] inactive; inhibitor; fitted 0.0054 uM | outcome [2] | outcome [3] | outcome [4] | outcome [5] | outcome [6] | outcome [7] | max response [8] -7.79% and 5.96% and -18.7% | Potency [9]

Cc1c[nH]c2ccccc12
inactive: Potency [9]

CCCCN=C(N)N=C(N)N
inactive: Potency [9]

CCCCCCCCCCCCCCC[C@H](O)[C@@H](N)CO
inactive: Potency [9]

CCNC(=O)/C=C/c1cccc(Br)c1
inactive: Potency [9]

CCN(CC)CCOc1ccc2c(c1)C(=O)c1cc(OCCN(CC)CC)ccc1-2
inactive: Potency [9]

CCCCC(CC)COC(=O)c1ccc(N(C)C)cc1 (stereo not given)
inactive: outcome [10] | outcome [11] | max response [12] 0.308% and -6.35% | max response [8] 3.36% | max response [13] 4.36% and -3.29% | Potency [9]

O=C(O)c1ccc(S(=O)(=O)N(Cl)Cl)cc1
inactive: outcome [10] | outcome [11] | max response [12] 7.82% | max response [8] -8.91% | max response [13] 0.513% | Potency [9]

CCc1ccc(C(=O)C(C)CN2CCCCC2)cc1 (stereo not given)
inactive: Potency [9]

C/C=C/c1ccc(O)c(OC)c1
inactive: outcome [10] | outcome [11] | max response [12] -8.93% and -1.72% | max response [8] 26.3% | max response [13] -4.69% and 11.4% | Potency [9]

NC(=O)c1ccccc1O
inactive: outcome [10] | outcome [11] | max response [12] -0.33% | max response [8] -5.71% | max response [13] -5% | Potency [9]

CCOc1ccccc1C(N)=O
inactive: outcome [10] | outcome [11] | max response [12] 5.3% | max response [8] 14% | max response [13] 9.95% | Potency [9]

CCOc1ccc(NC(C)=O)cc1
inactive: outcome [10] | outcome [11] | max response [12] 3.98% and -0.784% | max response [8] 18.5% | max response [13] -2.1% and -6.16% | Potency [9]

CCOC(=O)[C@H](CCc1ccccc1)N[C@@H](C)C(=O)N1[C@H](C(=O)O)C[C@H]2CCCC[C@@H]21
inactive: outcome [2] | outcome [3] | outcome [4] | outcome [5] | outcome [6] | outcome [7] | max response [8] -0.763% and -2.8% and 30% | Potency [9]

OC1C(O)C(O)C(O)C(O)C1O (stereo not given)
inactive: Potency [9]

CC(C)(C)NC[C@H](O)COc1nsnc1N1CCOCC1
inactive: outcome [2] | outcome [3] | outcome [4] | outcome [5] | outcome [6] | outcome [7] | max response [8] -3.64% | Potency [9]

C[C@H]1O[C@@H](O[C@H]2CC[C@@]3(C)[C@H](CC[C@@H]4[C@@H]3C[C@@H](O)[C@]3(C)[C@@H](C5=CC(=O)OC5)CC[C@]43O)C2)C[C@H](O)[C@@H]1O[C@H]1C[C@H](O)[C@H](O[C@H]2C[C@H](O)[C@H](O[C@@H]3O[C@H](CO)[C@@H](O)[C@H](O)[C@H]3O)[C@@H](C)O2)[C@@H](C)O1
inactive: Potency [9]
